The panel holds about 79,000 compounds, 15% with a hit somewhere; the sample as a whole holds those more often. Calls of active or inactive are those of the source. Rule as the data show it: active = growth inhibition above about 70%; inactive = the rest.
Experiments:
[1] = NCI Yeast Anticancer Drug Screen. Data for the rad52 strain (AID 147);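 also: 0% = growth of vehicle-treated control cultures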; conditions: S. cerevisiae rad52 mutant growth inhibition, active compounds read high
In short: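 Growth of repair-deficient yeast cells was compared between compound-treated and vehicle-treated cultures to give percent inhibition.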

[2] = NCI Yeast Anticancer Drug Screen. Data for the wt1 strain (AID 149);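 also: 0% = growth of vehicle-treated wt1 cultures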; conditions: S. cerevisiae wt1 strain (SPY 50644) growth inhibition, active compounds read high
In short: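 The wt1 strain was treated with compounds, and growth was compared with vehicle-treated cultures to give inhibition.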

[3] = NCI Yeast Anticancer Drug Screen. Data for the rad50EPP+ strain (AID 151);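 also: 0% = growth of vehicle-treated control cultures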; conditions: S. cerevisiae rad50 mutant strain, active compounds read high
In short: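 Measured: growth inhibition of rad50EPP+ yeast. Reference: vehicle-treated controls. Screen uses strains with defined genetic alterations in DNA damage repair or cell cycle control.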

[4] = NCI Yeast Anticancer Drug Screen. Data for the mgt1 strain (AID 153); conditions: S. cerevisiae mgt1 mutant growth inhibition, active compounds read high
In short: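 Compounds were applied to mgt1 mutant yeast, and growth was then compared against vehicle-treated control cultures to give percent inhibition.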

[5] = NCI Yeast Anticancer Drug Screen. Data for the rad50 strain (AID 155);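 also: 0% = growth of vehicle-only cultures of the same strain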; conditions: S. cerevisiae rad50 strain growth inhibition, active compounds read high
In short: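 Cells are treated with compound, grown, and their growth is then scored against vehicle-only cultures of the same repair-deficient yeast strain.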

[6] = NCI Yeast Anticancer Drug Screen. Data for the mec2-1 strain (AID 157); conditions: S. cerevisiae mec2-1 strain, active compounds read high
In short: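 Compounds were applied to mec2-1 yeast cells. Their growth was then compared with that of vehicle-treated cultures to give growth inhibition.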

[7] = NCI Yeast Anticancer Drug Screen. Data for the rad14 strain (AID 159);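 also: 0% = growth of vehicle-treated control cultures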; conditions: S. cerevisiae rad14 strain growth inhibition, active compounds read high
In short: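 Readout: yeast growth inhibition, referenced to vehicle-only cultures. Strain bears a defined alteration in DNA damage repair.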

[8] = NCI Yeast Anticancer Drug Screen. Data for the sgs1 mgt1 strain (AID 161);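 also: 0% = growth of cultures given vehicle only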; conditions: S. cerevisiae sgs1 mgt1 strain, active compounds read high
In short: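 Yeast cells carrying a defined DNA-repair defect were exposed to test compounds. Growth inhibition was measured relative to vehicle-treated controls.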

[9] = NCI Yeast Anticancer Drug Screen. Data for the CLN2oe strain (AID 163);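 also: 0% = growth of vehicle-only control cultures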; conditions: S. cerevisiae CLN2oe strain, active compounds read high
In short: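 Cells of an engineered yeast line with disturbed cell-cycle regulation are treated with compound. Inhibition of growth is then calculated relative to the vehicle-treated reference.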

[10] = NCI Yeast Anticancer Drug Screen. Data for the cln2 rad14 strain (AID 165);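 also: 0% = growth equal to vehicle treated cultures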; conditions: S. cerevisiae cln2 rad14 strain, active compounds read high
In short: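 Strain: cln2 rad14 yeast, altered in cell cycle control and DNA damage repair. Read-out: growth inhibition vs vehicle.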

[11] = NCI Yeast Anticancer Drug Screen. Data for the bub3 strain (AID 167); conditions: S. cerevisiae bub3 mutant strain, active compounds read high
In short: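 Part of a panel of yeast mutants defective in DNA damage repair or cell cycle regulation. Each strain is grown with compound, and inhibition is calculated relative to solvent-treated cultures.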

[12] = NCI Yeast Anticancer Drug Screen. Data for the wt2 strain (AID 169);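 also: 0% = growth of vehicle-treated yeast cultures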; conditions: S. cerevisiae wt2 strain growth inhibition, active compounds read high
In short: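 Growth of compound-treated yeast is measured and expressed as inhibition relative to vehicle-only controls.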

[13] = NCI Yeast Anticancer Drug Screen. Data for the mlh1 strain (AID 171);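 also: 0% = growth of vehicle-treated control cultures of the same strain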; conditions: S. cerevisiae mlh1 strain growth inhibition, active compounds read high
In short: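 Test agents were incubated with yeast bearing a defined DNA damage repair or cell cycle control alteration; values are growth inhibition normalised to vehicle-treated cultures.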

[14] = NCI Yeast Anticancer Drug Screen. Data for the sgs1 strain (AID 173);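 also: 0% = growth of vehicle-only control cultures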; conditions: S. cerevisiae sgs1 mutant, active compounds read high
In short: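 Strain with an altered DNA repair or cell cycle pathway exposed to compound. Growth then measured. Value = inhibition versus vehicle control.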

[15] = NCI Yeast Anticancer Drug Screen. Data for the mlh1 rad18 strain (AID 175); conditions: S. cerevisiae mlh1 rad18 strain growth inhibition, active compounds read high
In short: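 A repair-deficient yeast strain is exposed to test compound, and growth is scored relative to vehicle-treated controls.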

[16] = NCI Yeast Anticancer Drug Screen. Data for the rad18 strain (AID 177); conditions: S. cerevisiae rad18 mutant growth inhibition, active compounds read high
In short: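 DNA-repair-defective yeast; compound treatment; growth inhibition scored against vehicle.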

[17] = at 5.0 µM (retest, dose inferred, filed as 0.5)
[18] = at 50.0 µM (retest, dose inferred, filed as 5.0)

Measured: growth inhibition

Cc1ccc2[nH]c3c(C)c4cc[n+](C)cc4c(C)c3c2c1
inactive: [1]; at 1.2 µM 25% | [1]; at 3.7 µM 14% | [1]; at 11.0 µM 34% | [2]; at 1.2 µM -6% | [2]; at 3.7 µM -12% | [2]; at 11.0 µM -10% | [2]; at 33.0 µM 6% | [3]; at 1.2 µM 35% | [3]; at 3.7 µM 21% | [3]; at 11.0 µM 31% | [3]; at 33.0 µM 49% | [4]; at 1.2 µM -18% | [4]; at 3.7 µM -15% | [4]; at 11.0 µM -23% | [4]; at 33.0 µM 47% | [5]; at 1.2 µM 12% | [5]; at 3.7 µM 16% | [5]; [17] 22% | [5]; at 11.0 µM 26% | [6]; at 1.2 µM -2% | [6]; at 3.7 µM 19% | [6]; [17] 15% | [6]; at 11.0 µM 8% | [6]; at 33.0 µM 55% | [7]; at 1.2 µM 16% | [7]; at 3.7 µM 6% | [7]; at 11.0 µM -8% | [7]; at 33.0 µM 41% | [8]; [17] 13% | [8]; [18] 8% | [9]; at 1.2 µM 42% | [9]; at 3.7 µM 37% | [9]; at 11.0 µM 36% | [9]; at 33.0 µM 63% | [10]; [17] 30% | [10]; [18] 37% | [10]; at 50.0 µM 62.3% | [11]; at 1.2 µM 10% | [11]; at 3.7 µM 24% | [11]; [17] 12% | [11]; at 11.0 µM 23% | [11]; at 33.0 µM 51% | [11]; at 50.0 µM 65.6% | [12]; at 1.2 µM 3% | [12]; at 3.7 µM -19% | [12]; at 11.0 µM -15% | [12]; at 33.0 µM 49% | [13]; at 1.2 µM 7% | [13]; at 3.7 µM 25% | [13]; at 11.0 µM 14% | [13]; at 33.0 µM 61% | [14]; at 1.2 µM 1% | [14]; at 3.7 µM -21% | [14]; at 11.0 µM 22% | [14]; at 33.0 µM 54% | [15]; [17] 14% | [15]; at 50.0 µM -26.9% | [16]; at 1.2 µM -11% | [16]; at 3.7 µM -1% | [16]; at 11.0 µM 1% | [16]; at 33.0 µM 37%
active: [1]; at 33.0 µM 89% | [1]; at 100.0 µM 97% | [2]; at 100.0 µM 79% | [3]; at 100.0 µM 88% | [4]; at 100.0 µM 94% | [5]; at 33.0 µM 83% | [5]; [18] 91% | [5]; at 50.0 µM 85.6% | [5]; at 100.0 µM 95% | [6]; [18] 71% | [6]; at 50.0 µM 79.8% | [6]; at 100.0 µM 94% | [7]; at 100.0 µM 90% | [8]; at 50.0 µM 85.7% | [9]; at 100.0 µM 95% | [11]; [18] 81% | [11]; at 100.0 µM 95% | [12]; at 100.0 µM 95% | [13]; at 100.0 µM 94% | [14]; at 100.0 µM 93% | [15]; [18] 72% | [16]; at 100.0 µM 93%
